In all, about 140,000 compounds went through this assay and about 2,100 (1.5%) were called active. Only a selection was taken, and actives are over-represented in it overall. A number with no mark means an inactive call.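 Rule for the calls: active = viability at or under a set limit, the compound median less 4 SD (cut at about 6% in these data); inactive = the rest.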

The nature of this assay: primary screen for growth suppressors in beta-catenin knockout HCT116 cells (colon tumor, human) (AID 818).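 Note: 0% = Hyamine 1622 control at 20 µM and 100% = untreated cell control.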 Particulars: CellTiter-Glo, 60 h, at 10 µM, hits give low values. Background: Cellular ATP, detected with luciferase, serves as a proxy for viable cell number.
In general, viability refers to a read-out of living cells in per cent, often relative to untreated cells. For `CNC(=O)/C(C#N)=C/c1c(F)cccc1Cl`, the viability was 74.3%. Under `CCCCc1nc(NCCN)c(C#N)c2c1CSC(C)(C)C2` stands 1.71% (active); under `CCOC(=O)NN1C(=O)c2ccccc2NC1c1ccccc1O` (stereo unspecified), 95%; under `COc1ccc(Nc2cc(C)nc(-n3nc(C)cc3C)n2)cc1`, 15.2%. Under `CC1CCCC(NC(=O)COC(=O)[C@@H]2CC(O)CN2S(=O)(=O)c2ccc3c(c2)OCCO3)C1C` (stereo partly specified) stands 96.2%; under `CC(=O)Nc1ccc(S(=O)(=O)NCC(=O)OCc2cc(=O)oc3ccc4ccccc4c23)cc1`, 83.8%; under `O=C(Nc1ccc2c(c1)OCCO2)c1ccncc1`, 100%.

`NC(=O)c1ccccc1N=Cc1ccc2ccccc2c1`: the viability was 35.3%.

As to `N=c1c2c(-c3ccccc3)c(-c3ccccc3)n(Cc3ccccc3)c2ncn1CCCO`, the viability is 1.54% (active). Under `Cc1cc(C(=O)NNC(=S)NC(C)c2ccccc2)cs1` (stereo unspecified) stands 88.5%. As for `O=c1c2sccc2nc(SCc2cc(=O)n3ccccc3n2)n1-c1ccc(Br)cc1`, the viability is 59.1%.

Turning to `NS(=O)(=O)c1ccc(N=Cc2ccc(Br)s2)cc1`, the viability is 101%. The figure for `Cc1cc(NC(=O)/C=C/C(=O)N(c2ccccc2C)C(C(=O)NC2CCCC2)c2ccc(F)cc2)no1` (stereo unspecified) is 5.76% (active); for `Cc1ccc(C(=O)NC(=S)NCCN2CCOCC2)cc1` it is 101%. The figure for `O=C(/C=C/NCc1ccc(F)cc1)c1ccccc1` is 87.5%; for `NNc1nc2c(Cl)cccc2s1` it is 83.6%. The figure for `Cn1ncc2c(NNC(=O)Cc3cccc4ccccc34)ncnc21` is 86.8%; for `COc1cccc2cc(C(=O)N(C)C)c(=O)oc12` it is 1.59% (active).

For `CCC(C)(NC(=O)c1ccccn1)C(=O)NC1CCCCC1` (stereo unspecified), the viability was 89.8%. The figure for `C=CCn1c(SCc2ccc(Cl)c(Cl)c2)nnc1C(CO)NC(=O)c1ccc(OC)cc1` (stereo unspecified) is 90.7%; for `COc1cc(OC)cc(C(=O)N[C@H](C(=O)OCC(=O)NC(C)c2ccccc2)C(C)C)c1` (stereo partly specified) it is 83.7%.

In the case of `CCN(CC)CCOc1ccc2c(c1)C(=NNC(=O)c1ccccn1)c1cc(OCCN(CC)CC)ccc1-2`, the viability is 0.37% (active). Under `COc1ccc(C(=O)Nc2c(Cl)cc(Cl)cc2C(=O)N2CCC(C)CC2)cc1` stands 77.2%; under `O=S(=O)(NCC1CCCO1)c1cnc(Cl)c(Cl)c1` (stereo unspecified), 69.3%; under `COc1ccc(C2NC(=S)NC3=C2CCc2ccccc23)cc1OC` (stereo unspecified), 81.8%. Turning to `S=C(NCc1ccc(Cl)cc1)NC1CCCCC1`, the viability is 66%.

Source of the values: PubChem BioAssay AID818 (SRMLSC, 2007).
